hcDAF-12 act: activators of H. contortus DAF-12 nuclear receptor | actives 1.4% (n = 370,000) | HEK293 hcDAF-12 lit1-tk-luc reporter, luminescence; 0% DMSO, 100% Δ7-dafachronic acid | activation, % at 6.8 µM;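 active means activation above the mean of all tested compounds plus 3 SD, cut at about 5.5% in these data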;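 further: 100% = response to 3 µM Δ7-dafachronic acid high control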
hgDAF-12 ag: hgDAF-12 agonism, primary luciferase screen. HEK293 GAL4-hgDAF12 UAS-luciferase reporter, agonist luminescence; normalized to butyrate control. actives 1.8% (n = 370,000). activation, % at 6.8 µM;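 active means activation above a cutoff set at the mean of all screened compounds plus 3 SD, cut at about 10% in these data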;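 further: 0% = DMSO wells and 100% = sodium butyrate wells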
DAX1 inh-1: inhibits human nuclear receptor DAX1. P51843. HEK293 Gal4-DAX1 luciferase reporter, luminescence. inhibition, % at 6.75 µM. actives 0.99% (n = 340,000). AID 504766;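 active means inhibition above the mean over all tested compounds plus 3 SD, cut at about 4.2% in these data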;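 further: 0% = DAX1-transfected cells with DMSO and 100% = empty-vector control cells with DMSO; inhibition shows as a rise in luminescence from relieved DAX1 repression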
Target sequence (P51843 207-470 limits assumed): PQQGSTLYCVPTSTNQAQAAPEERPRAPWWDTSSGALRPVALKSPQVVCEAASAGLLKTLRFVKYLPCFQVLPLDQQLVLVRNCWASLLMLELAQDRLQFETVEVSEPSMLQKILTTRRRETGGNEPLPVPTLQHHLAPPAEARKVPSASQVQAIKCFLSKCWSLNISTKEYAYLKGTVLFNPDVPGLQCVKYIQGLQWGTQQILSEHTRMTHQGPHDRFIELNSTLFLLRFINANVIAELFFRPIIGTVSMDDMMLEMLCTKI
ssDAF-12 act: activators of S. stercoralis DAF-12 nuclear receptor; HEK293 ssDAF-12/GRIP1 lit1-tk-luc reporter, luminescence; % of 3 µM dafachronic acid response; activation, % at 6.8 µM; actives 1% (n = 370,000);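 active means activation above the mean over all tested compounds plus 3 SD, cut at about 0.9% in these data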;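 further: 0% = DMSO-only wells and 100% = 3 µM delta7-dafachronic acid wells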
DAX1 inh-2: inhibitors of DAX1 repression of SF-1 activated StAR promoter. actives 1.1% (n = 370,000). AID 652010. inhibition, % at 6.8 µM. HEK293T StAR-luciferase reporter, SF-1/DAX-1 repression relief;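 active means inhibition above the mean over all tested compounds plus 3 SD, cut at about 3.6% in these data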;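 further: 0% = DAX-1 cells with DMSO and 100% = cells lacking DAX-1 with DMSO; higher inhibition means more luminescence from relief of DAX-1 repression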
hgDAF12 conf: hgDAF-12 agonism, confirmation assay. activation, % at 6.8 µM. actives 80% (n = 3,300). shares compounds with hgDAF-12 ag. AID 743050. HEK293 GAL4-hgDAF12 luciferase reporter, agonist mode; percent of butyrate response;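 active means mean activation over triplicate wells above the hit cutoff derived from the earlier primary screen, cut at about 11% in these data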;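 further: 0% = DMSO low control and 100% = 2 mM sodium butyrate high control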
LXRb DAF12 ctr: activates human LXR-beta, counter-screen for DAF-12 agonists; 3,300 tested, under 10 active; HEK293 Gal4-LXR luciferase reporter, 24 h; activation, % at 6.8 µM; shares compounds with hgDAF-12 ag;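 active means mean activation of the triplicate above a set limit carried over from the primary screen, none filed active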
* hit, by the source's call; nt = not tested or not shown. Sampled rows, rich in hits. Any-hit rate of the full collection: about 4.1%.

SMILES	hcDAF-12 act	hgDAF-12 ag	DAX1 inh-1	ssDAF-12 act	DAX1 inh-2	hgDAF12 conf	LXRb DAF12 ctr
COc1ccccc1C(=O)n1ccc2ccc(-c3ccc4ccn(Cc5ccc(C#N)cc5)c4c3)cc21	1	-1	nt	-1	-2	nt	nt
Nc1nc(COC(=O)c2ccco2)nc(Nc2ccccc2)n1	-1	3	4	-1	2	nt	nt
Clc1ccccc1-c1nnc(-c2ccc3c(c2)OCO3)o1	5.8*	19*	3	1	4	15*	1
Cc1ccc(-c2nc3cccnc3s2)cc1NS(C)(=O)=O	6.4*	14*	1	0	3	7	0
CC(=O)OCCCN1CCC2(CCCCC2)C1=O	-3	-1	nt	-1	-1	nt	nt
COc1ccc(C(=O)c2coc3ccc(O)cc23)cc1	5	16*	2	1	3	20*	1
CN1c2ccccc2C(=O)NC1c1ccc(Cl)cc1 (stereo unspecified)	-1	-1	0	-1	0	nt	nt
OCCOCCNc1ncnc2c1cnn2-c1ccc(Cl)cc1	5	15*	3	0	4.5*	17*	1
Cc1cc(C)nc(-n2nc(C)c(Sc3ccc(F)cc3)c2N)n1	3	13*	0	0	3	15*	1
COCCn1c(C)cc(C(=O)Cn2nc(C(=O)O)c3ccccc3c2=O)c1C	1	14*	1	0	4	12*	0
CCc1nc2ccc(C(=O)Nc3cccc(NS(C)(=O)=O)c3)cn2c1N(C)CCN1CCOCC1	0	4	nt	-1	2	nt	nt
c1ccc(OCc2cc(-c3ccccc3)no2)cc1	5	14*	2	-1	1	12*	0
COCCNC(=O)CN1CCOc2ccccc21	2	2	0	-1	0	nt	nt
COCCNC(=S)N1C[C@H]2CON(C)[C@H]2C[C@H]1c1ccccc1Br	-2	-4	nt	-1	1	nt	nt
CCCCCCOc1ccc(C(CC(=O)NC)C(=O)O)cc1 (stereo unspecified)	0	-1	-2	-1	1	nt	nt
CCc1nc2c(OCCn3cccc3)cccn2c1N(C)C(=O)c1ccc(OC)cc1	2	3	nt	-1	1	nt	nt
COc1ccc(/C=C/C2=NNC(=O)CC2)cc1	0	14*	0	0	1	7	0
Cc1ccc(-n2c(N)c(C#N)c(-c3ccccc3)c(C#N)c2=O)cc1	0	-1	1	-1	-1	nt	nt
CC1(C)CC(=O)c2sc(N3CCCCC3)nc2C1	1	4	3	0	1	nt	nt
COc1ccc2c(c1)C=C(CN1CCN(C3CCCC3)C(CCO)C1)CO2 (stereo unspecified)	0	-1	1	-2	0	nt	nt
C/C(=N\NC(=O)c1ccc(Cl)cc1)c1cccs1	4	15*	0	1.8*	4.4*	18*	1
C#CCN1CC(N(C)CCOC(=O)c2occ3ccccc23)CS1(=O)=O (stereo unspecified)	-2	-2	nt	-1	1	nt	nt
Cc1ccc2c(c1)C(=NC1CCCCC1)c1cc3ccccc3nc1-2	15*	20*	1	2.4*	4.2*	18*	1
CCN(C(=O)CSc1nnc(-c2cccc(F)c2)n1N)c1c(N)n(Cc2ccccc2)c(=O)[nH]c1=O	-1	19*	2	-1	0	-1	0
COc1ccccc1C(=O)COC(=O)CSC(C)C(=O)Nc1cc(C)on1 (stereo unspecified)	0	1	-1	-1	-1	nt	nt
SMILES	hcDAF-12 act	hgDAF-12 ag	DAX1 inh-1	ssDAF-12 act	DAX1 inh-2	hgDAF12 conf	LXRb DAF12 ctr
Cc1cc(N2CCNC[C@@H]2C)ccc1N1CCN(Cc2ccccc2)[C@H](C)C1	-1	0	nt	-1	0	nt	nt
CSc1ccccc1OCc1cc(C(=O)NC(C)c2cnn(C)c2)no1 (stereo unspecified)	2	2	1	-1	0	nt	nt
O=C(/C=C/c1ccc2c(c1)OCO2)Nc1ccc(Cl)cn1	3	15*	0	-1	4.3*	13*	1
CSc1cccc(NC(=O)Cn2cccc2)c1	-1	0	1	-2	-1	nt	nt
COC(=O)CC(=O)CC(NS(=O)(=O)c1ccc(C)cc1)c1ccccc1 (stereo unspecified)	-1	1	nt	-1	0	nt	nt
COc1ccc(C(=O)Nc2nc3cc(OC)c(OC)cc3c(=O)[nH]2)cc1	-1	1	1	-1	0	nt	nt
Cc1ccc(NC(=O)c2cc(Cl)nc3ccccc23)cc1	2	1	0	-1	0	nt	nt
O=C(NCCc1ccccc1)c1ccc2nc(N3CCOCC3)sc2c1	-2	14*	0	-1	1	0	0
O=C(C=Cc1ccc2c(c1)OCO2)c1ccccc1	3	13*	1	0	0	11*	0
O=C(CNC(=O)c1ccccc1F)NNC(=O)c1ccccc1O	-1	1	-1	-1	0	nt	nt
COc1ccc(CCN(C)C(=O)CSc2nc3ncc(Cl)cc3[nH]2)cc1OC	-2	-1	1	-1	0	nt	nt
c1ccc(CSc2ccc(-c3cccs3)nn2)cc1	3	14*	1	1	4.3*	15*	1
C/C(=C\c1ccccc1)C(=O)Nc1nccs1	4	16*	3	1	1	12*	0
O=C(N=C1N=C2C=CC=CN2Cc2ccccc21)c1ccc(S(=O)(=O)N2CCCC2)cc1	3	8	2	-2	1	nt	nt
COc1cccc(C(=O)N[C@H](C(=O)N2CCC[C@H]2C(=O)NCc2ccccc2)C(C)C)c1	1	2	nt	-1	-2	nt	nt
CCOC(=O)[C@@]12CCCC=C1N(CCc1ccc(Cl)cc1)C(=O)[C@H]2CC(=O)NCc1cccs1	-2	-3	nt	-1	-1	nt	nt
O=C(N=C1N=C2C=CC=CN2Cc2ccccc21)c1ccc(S(=O)(=O)N2CCOCC2)cc1	3	16*	4	0	4.1*	12*	0
O=C(N/N=C\c1ccccn1)c1ccccc1O	0	15*	1	0	0	3	0
CS/C(N)=N/N=C/c1cc(C)ccc1O	5	18*	4.3*	0	2	14*	1
O=C(Nc1sc2c(c1C(=O)O)CCCC2)c1ccc(F)cc1	0	-1	-1	-1	0	nt	nt
COC(=O)c1ccnc(SCC(=O)c2ccccc2)c1	3	18*	2	1	2	14*	0

Screening results as filed in PubChem.
